Hit rate of the full screen: of about 5,500 compounds, about 2,000 (36%) were called active. Not shown: some 18% with an inconclusive outcome. Rule as the data show it: active = normalized growth mostly below about 0.91 (no sharp cut-off); inconclusive = no clear call, values can overlap the other calls; inactive = mostly above about 0.92. This is one part of the list.
Test: chemical genetic growth profiling, strain panel (AID 1159580);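 also: tested at 20 µM; growth read once vehicle control cultures reached saturation at 30 °C; 1 = growth at the plate median or of vehicle wells; lower values mean less growth of the strain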
Settings: growth OD

Measured: normalized growth

C[C@H]1COc2c(N3CCN(C)CC3)c(F)cc3c(=O)c(C(=O)O)cn1c23
inactive: S. cerevisiae deletion strains, locus YJR075W, strain HOC1, stronger effect = lower value 0.991 | S. cerevisiae deletion strains, locus YKL009W, strain mrt4, stronger effect = lower value 1.01 | S. cerevisiae deletion strains, locus YKL068W, stronger effect = lower value 1 | S. cerevisiae deletion strains, locus YKL085W, strain MDH1 (second series), stronger effect = lower value 1.01 | S. cerevisiae deletion strains, locus YKL085W, strain MDH1, stronger effect = lower value 1.01 | S. cerevisiae deletion strains, locus YKL160W, strain elf1, stronger effect = lower value 1.01 | S. cerevisiae deletion strains, locus YKL190W, strain CNB1, stronger effect = lower value 0.998 | S. cerevisiae deletion strains, locus YKR001C, strain vps1, stronger effect = lower value 1.03 | S. cerevisiae deletion strains, locus YKR026C, strain gcn3, stronger effect = lower value 1.02 | S. cerevisiae deletion strains, locus YKR091W, strain srl3, stronger effect = lower value 1.03 | S. cerevisiae deletion strains, locus YLL001W, strain dnm1, stronger effect = lower value 1.04 | S. cerevisiae deletion strains, locus YLL026W, stronger effect = lower value 1.03 | S. cerevisiae deletion strains, locus YLL041C, strain sdh2, stronger effect = lower value 1.02 | S. cerevisiae deletion strains, locus YLR027C, strain aat2, stronger effect = lower value 1.03 | S. cerevisiae deletion strains, locus YLR039C, strain RIC1, stronger effect = lower value 1.01 | S. cerevisiae deletion strains, locus YLR058C, strain SHM2, stronger effect = lower value 1.01 | S. cerevisiae deletion strains, locus YLR102C, strain apc9, stronger effect = lower value 1.01 | S. cerevisiae deletion strains, locus YLR113W, strain HOG1, stronger effect = lower value 1.03 | S. cerevisiae deletion strains, locus YLR221C, strain rsa3, stronger effect = lower value 0.984 | S. cerevisiae deletion strains, locus YLR258W, strain gsy2, stronger effect = lower value 1.02 | S. cerevisiae deletion strains, locus YLR262C, strain YPT6 (second series), stronger effect = lower value 1.02 | S. cerevisiae deletion strains, locus YLR262C, strain YPT6, stronger effect = lower value 1.01 | S. cerevisiae deletion strains, locus YLR268W, strain sec22, stronger effect = lower value 1 | S. cerevisiae deletion strains, locus YLR320W, strain mms22, stronger effect = lower value 1.02 | S. cerevisiae deletion strains, locus YLR330W, strain CHS5, stronger effect = lower value 1 | S. cerevisiae deletion strains, locus YLR342W, strain FKS1 (second series), stronger effect = lower value 0.984 | S. cerevisiae deletion strains, locus YLR342W, strain FKS1, stronger effect = lower value 1.03 | S. cerevisiae deletion strains, locus YLR357W, strain rsc2, stronger effect = lower value 1.02 | S. cerevisiae deletion strains, locus YLR370C, strain arc18, stronger effect = lower value 1.03 | S. cerevisiae deletion strains, locus YLR371W, strain rom2, stronger effect = lower value 1 | S. cerevisiae deletion strains, locus YLR384C, strain iki3, stronger effect = lower value 1.03 | S. cerevisiae deletion strains, locus YLR418C, strain cdc73, stronger effect = lower value 1.02 | S. cerevisiae deletion strains, locus YML016C, strain PPZ1, stronger effect = lower value 1.01 | S. cerevisiae deletion strains, locus YML032C, strain rad52, stronger effect = lower value 0.965 | S. cerevisiae deletion strains, locus YML120C, strain ndi1, stronger effect = lower value 1.01 | S. cerevisiae deletion strains, locus YML124C, strain tub3, stronger effect = lower value 1.02 | S. cerevisiae deletion strains, locus YMR058W, strain fet3, stronger effect = lower value 1.02 | S. cerevisiae deletion strains, locus YMR078C, strain ctf18, stronger effect = lower value 1.02 | S. cerevisiae deletion strains, locus YMR125W, strain sto1, stronger effect = lower value 1.02 | S. cerevisiae deletion strains, locus YMR129W, stronger effect = lower value 1.03 | S. cerevisiae deletion strains, locus YMR205C, strain PFK2, stronger effect = lower value 0.985 | S. cerevisiae deletion strains, locus YMR223W, strain ubp8, stronger effect = lower value 1.01 | S. cerevisiae deletion strains, locus YMR231W, strain pep5, stronger effect = lower value 1.03 | S. cerevisiae deletion strains, locus YMR263W, strain SAP30, stronger effect = lower value 0.991 | S. cerevisiae deletion strains, locus YMR307W, strain GAS1, stronger effect = lower value 1.04 | S. cerevisiae deletion strains, locus YNL067W, strain RPL9B, stronger effect = lower value 1 | S. cerevisiae deletion strains, locus YNL071W, strain lat1, stronger effect = lower value 1 | S. cerevisiae deletion strains, locus YNL128W, strain TEP1, stronger effect = lower value 0.975 | S. cerevisiae deletion strains, locus YNL153C, strain GIM3, stronger effect = lower value 1 | S. cerevisiae deletion strains, locus YNL183C, strain NPR1, stronger effect = lower value 0.97 | S. cerevisiae deletion strains, locus YNL209W, strain ssb2, stronger effect = lower value 1.01 | S. cerevisiae deletion strains, locus YNL233W, strain BNI4, stronger effect = lower value 1.01 | S. cerevisiae deletion strains, locus YNL248C, strain rpa49, stronger effect = lower value 1.03 | S. cerevisiae deletion strains, locus YNL250W, strain rad50, stronger effect = lower value 1.01 | S. cerevisiae deletion strains, locus YNL271C, strain bni1, stronger effect = lower value 1.01 | S. cerevisiae deletion strains, locus YNL298W, strain CLA4, stronger effect = lower value 1.02 | S. cerevisiae deletion strains, locus YNL307C, strain MCK1, stronger effect = lower value 1.03 | S. cerevisiae deletion strains, locus YNL322C, strain KRE1 (second series), stronger effect = lower value 1.03 | S. cerevisiae deletion strains, locus YNL322C, strain KRE1, stronger effect = lower value 0.999 | S. cerevisiae deletion strains, locus YNR049C, strain mso1, stronger effect = lower value 1.01 | S. cerevisiae deletion strains, locus YNR052C, strain pop2, stronger effect = lower value 1.02 | S. cerevisiae deletion strains, locus YOL006C, strain TOP1, stronger effect = lower value 1.05 | S. cerevisiae deletion strains, locus YOL012C, strain htz1 0.78 | S. cerevisiae deletion strains, locus YOL147C, strain pex11, stronger effect = lower value 1.01 | S. cerevisiae deletion strains, locus YOR001W, strain rrp6, stronger effect = lower value 1.02 | S. cerevisiae deletion strains, locus YOR061W, strain CKA2, stronger effect = lower value 1.01 | S. cerevisiae deletion strains, locus YOR069W, strain VPS5, stronger effect = lower value 0.995 | S. cerevisiae deletion strains, locus YOR070C, strain gyp1, stronger effect = lower value 1.02 | S. cerevisiae deletion strains, locus YOR080W, strain dia2, stronger effect = lower value 1.04 | S. cerevisiae deletion strains, locus YOR083W, strain WHI5, stronger effect = lower value 1.03 | S. cerevisiae deletion strains, locus YOR106W, strain vam3, stronger effect = lower value 1.01 | S. cerevisiae deletion strains, locus YOR136W, strain idh2, stronger effect = lower value 1.02 | S. cerevisiae deletion strains, locus YOR144C, strain elg1, stronger effect = lower value 1.01 | S. cerevisiae deletion strains, locus YOR184W, strain ser1, stronger effect = lower value 1.02 | S. cerevisiae deletion strains, locus YOR231W, strain MKK1, stronger effect = lower value 0.996 | S. cerevisiae deletion strains, locus YOR265W, strain rbl2, stronger effect = lower value 1.03 | S. cerevisiae deletion strains, locus YOR270C, strain vph1, stronger effect = lower value 1.07 | S. cerevisiae deletion strains, locus YOR290C, strain snf2, stronger effect = lower value 1.03 | S. cerevisiae deletion strains, locus YOR316C, strain cot1, stronger effect = lower value 1.02 | S. cerevisiae deletion strains, locus YPL051W, strain arl3, stronger effect = lower value 1.03 | S. cerevisiae deletion strains, locus YPL055C, strain LGE1, stronger effect = lower value 0.997 | S. cerevisiae deletion strains, locus YPL078C, strain atp4, stronger effect = lower value 1.02 | S. cerevisiae deletion strains, locus YPL106C, strain sse1, stronger effect = lower value 0.991 | S. cerevisiae deletion strains, locus YPL240C, strain hsp82, stronger effect = lower value 1.01 | S. cerevisiae deletion strains, locus YPL241C, strain CIN2, stronger effect = lower value 1.01 | S. cerevisiae deletion strains, locus YPL256C, strain CLN2, stronger effect = lower value 0.958 | S. cerevisiae deletion strains, locus YPR119W, strain clb2, stronger effect = lower value 1.01 | S. cerevisiae deletion strains, locus YPR141C, strain kar3, stronger effect = lower value 1.02 | S. cerevisiae deletion strains, locus YPR163C, strain tif3, stronger effect = lower value 1.03 | S. cerevisiae deletion strains, locus YPR167C, strain met16, stronger effect = lower value 1.02 | S. cerevisiae deletion strains, strain wtn01, stronger effect = lower value 1.01 | S. cerevisiae strains, strain wild type, stronger effect = lower value 0.981
